Source: PubChem BioAssay
Calls of active or inactive are those of the source.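 How the source made its calls: active means visual image review flags a hit and inhibition of aggregation exceeds 20%; inconclusive means visual hit but inhibition at or below 20%; inactive means no hit on visual image review.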

assay: reduction of polyQ htt aggregates in cells – imaging, exon1htt(103Q)mCFP cells, high-content imaging, primary screen (AID 483); conditions: exon1htt(103Q)mCFP cell line, aggregate imaging, at 2 µM; inhibition of aggregation: stronger effect = higher value; nuclei count: measured here: cell count, toxicity;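 further: compound exposure lasted 3 days before fixation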;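 on nuclei count: percent of the per-plate median nuclei count of sample wells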

Row | Compound | inhibition of aggregation | nuclei count [%]
1 | Cc1cc(C)nc(SCc2nnc(SCC(=O)Nc3ncc(C)s3)n2Cc2ccco2)n1 | 7.1% (inactive) | 98.6
2 | COc1cccc(C2C(C(=O)c3cccs3)=C(O)C(=O)N2CCCn2ccnc2)c1OC (stereo not given) | 12.6% (inactive) | 96.7
3 | COc1cc(C(=O)N(C)c2nnc(-c3cccnc3)s2)cc(OC)c1OC | 0.4% (inactive) | 99.2
4 | CC(=O)Nc1nnc(SCC(=O)NCC2CCCO2)s1 (stereo not given) | -1.3% (inactive) | 102
5 | O=C(CSc1nc2cc(S(=O)(=O)N3CCOCC3)ccc2o1)NC1CCCc2ccccc21 (stereo not given) | -7.6% (inactive) | 89.9
6 | O=C(NCCN1CCOCC1)c1ccc(CS(=O)(=O)Cc2ccccc2F)o1 | -10.5% (inactive) | 94.3
7 | CCOC(=O)c1c(C)oc2ccc(NS(=O)(=O)c3ccc4c5c(cccc35)C(=O)N4)cc12 | -5.8% (inactive) | 99
8 | COC(=O)CCn1nnc(-c2ccc(C)cc2)n1 | -4.9% (inactive) | 110
9 | O=C(Nc1ccc(NC(=O)C2CC2)cn1)c1ccccc1Cl | -13% (inactive) | 104
10 | COc1ccc(NC(=O)CC2CCCCC2)cc1OC | -4.8% (inactive) | 91.1
11 | CC1(C)CC2CC(C)(CN2S(=O)(=O)c2ccc(N)cc2)C1 (stereo not given) | 30.3% (inactive) | 79.8
12 | COc1cc(C(=O)NCC(=O)OCC(=O)c2ccc[nH]2)cc(OC)c1OC | 10.7% (inactive) | 101
13 | C=CCSc1nnc(-c2ccc(Cl)cc2Cl)o1 | 16.3% (inactive) | 84.8
14 | COc1cc(CC(=O)Oc2ccc3c(c2)OCO3)cc(OC)c1OC | -5.8% (inactive) | 112
15 | C(=N\n1cnnc1)/c1cccc(OCCOc2ccccc2)c1 | 0% (inactive) | 96
16 | CCN(CC)C(c1ccc(C)cc1)c1nnnn1C1CCCCC1 (stereo not given) | 37.1% (inactive) | 85.4
17 | CCOC(=O)Nc1ccc2c(c1)N(C(=O)CCN1CCOCC1)c1ccccc1S2 | 32.1% (inactive) | 100
18 | Cc1cc(=O)c2n(Cc3ccccc3Cl)nc[n+]2[nH]1 | 3% (inactive) | 97.2
19 | CC12CN3CCN(CC(C3)C1(O)CN1CCCCC1)C2 (stereo not given) | -16.8% (inactive) | 111
20 | Cc1cc(C)n(C(C)n2nc(C)cc2C)n1 | -9.9% (inactive) | 110

Row | Compound | inhibition of aggregation | nuclei count [%]
21 | COC(=O)CSc1nnc(CSc2nc(C)cc(C)n2)n1Cc1ccco1 | -0.5% (inactive) | 99.8
22 | Cc1cc(NC(=O)CSc2nc(C3CCCCC3)nc3ccccc23)no1 | -20.3% (inactive) | 110
23 | Cc1cccc(C)c1NC(=O)COC(=O)c1nonc1N | 3.6% (inactive) | 99.3
24 | CCn1c(=N)n(CC(=O)c2ccco2)c2ccccc21 | 22.6% (inactive) | 68
25 | C=C(C)Cn1c(CCCNC(=O)C(C)(C)C)nc2ccccc21 | -0.5% (inactive) | 106
26 | Cc1cn(C2CC3OCC3O2)c(=O)[nH]c1=O (stereo not given) | 0.6% (inactive) | 98.5
27 | CC(=O)Nc1ccc(Cc2ccncc2)cc1 | 14.9% (inactive) | 93.3
28 | O=C(Nc1ccon1)c1cccc(S(=O)(=O)N2CCCC2)c1 | 21% (inactive) | 86.7
29 | CCOC(=O)c1sc(NC(=O)CSc2ncn(-c3ccccc3)n2)nc1C | 14.5% (inactive) | 102
30 | O=C(Nc1ccccc1)N(CCCN1CCOCC1)Cc1cc2cc3c(cc2[nH]c1=O)OCCO3 | 20.1% (inactive) | 70.5
31 | COCC(=O)n1nc(NCc2ccc(OC)cc2)nc1NCc1ccc(OC)cc1 | -19.7% (inactive) | 101
32 | Cc1ccc(S(=O)(=O)N2CCN(C(=O)N3CCOCC3)C2c2ccc(N(C)C)cc2)cc1 (stereo not given) | 0.7% (inactive) | 98
33 | COc1cccc2c(=O)cc(C)n(CC(=O)Nc3ccc(C)c(C)c3)c12 | -8.4% (inactive) | 50.1
34 | O=C(NCc1cccnc1)c1cccc(C(F)(F)F)c1 | 1.3% (inactive) | 111
35 | COc1ccc(C(=O)Nc2ccc(Cl)c(Cl)c2)c(OC)n1 | -20.2% (inactive) | 111
36 | COc1cc(C(=O)OCc2cc3ccccc3[nH]c2=O)cc(OC)c1OC | -3.9% (inactive) | 99.3
37 | COc1cc(C)c(Br)cc1S(=O)(=O)N1CCOCC1 | 3.4% (inactive) | 106
38 | FC(F)Oc1cccc2cccnc12 | -5.4% (inactive) | 103
39 | Cc1ccc(OCC2Cn3c(nc4c3c(=O)n(C)c(=O)n4C)O2)cc1 (stereo not given) | 22.4% (inactive) | 104
40 | Cc1cnc(C(=O)Nc2ccccc2-n2cccc2)cn1 | -9.1% (inactive) | 107
